# The list is not random: actives were taken first. Their share in the collection is about 7.9%.
# SW480 rereplic: induces DNA re-replication in SW480 colon adenocarcinoma cells; SW480 DNA re-replication, Hoechst DNA content imaging, 48 h; Potency, µM (top dose mostly 46.1 µM), without a hit: top-dose re-replication activation, hits mostly activators; actives 1.8% (n = 340,000); also: % of control where 0% means no effect; nearly all actives have a fitted effect of over 55% in size
#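 DNA re-replication was detected as more nuclei of elevated Hoechst intensity after 48 hr exposure to compound (23 nL pinned per well of 250 cells).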
# HT1080-NT tox: kills 2HG-producing HT-1080-NT fibrosarcoma cells. AID 686970. actives 1.6% (n = 360,000). HT-1080-NT fibrosarcoma viability, CellTiter-Glo ATP luminescence, 48 h. Potency, µM (doses to about 46.1 µM), for inactives: top-dose activity, negative = less viability, actives largely listed as cytotoxic;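 also: NT is the 2HG producing partner of a matched IDH1 knockdown line; 0% = DMSO-treated cells and -100% = media-only wells without cells; nearly all actives have a fitted effect of over 55% in size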
#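 Luminescent CellTiter-Glo readout after 48 hours of compound exposure at 37 degrees C defined viability of HT-1080-NT cells. Activity was normalized to DMSO wells and cell-free media wells; concentration-response curves were fitted and assigned curve classes.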
# MCF10A rereplic: induces DNA re-replication in MCF 10a normal breast cells; MCF 10A DNA re-replication, Hoechst nuclear intensity, 48 h; Potency, µM (titrated, usually from 46.1 µM), for the others: top-dose activity, positive = re-replication, hits mostly activators; actives 2.9% (n = 350,000); AID 624296; also: % of control where 0% means no effect; nearly all actives have a fitted effect of over 50% in size
# KB-V1 cytotox: kills drug-selected multidrug resistant KB-V1 cells | KB-V1 MDR cells viability, CellTiter-Glo, 72 h | Potency, µM (top dose mostly 46.1 µM), most hits filed as cytotoxic | actives 3.4% (n = 400,000); also: % is scaled to controls: 0 for no effect and ±100 for the full control effect; nearly all actives have a fitted effect of over 60% in size
#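 Readout: CellTiter-Glo luminescence, 10 min after addition. Cells: KB-V1 MDR subline, 72 h at 37 degrees C with compound. Analysis: corrected, normalized data fitted to concentration-effect curves.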
# KB-3-1 tox: kills parental KB-3-1 adenocarcinoma cells | actives 1.4% (n = 400,000) | AID 1347075 | KB-3-1 viability, CellTiter-Glo ATP luminescence, 72 h | Potency, µM (series often up to 46.1 µM), usual class: cytotoxic; also: % is scaled to controls: 0 for no effect and ±100 for the full control effect; nearly all actives have a fitted effect of over 60% in size
#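 Viability of parental KB-3-1 cells, measured by CellTiter-Glo luminescence, followed a 72 h incubation at 37 °C with pinned compounds in phenol-red-free DMEM containing 10% FBS.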
# HT1080 IDH1KD tx: HT-1080 IDH1 knockdown cell toxicity (counter line); HT-1080 IDH1 knockdown viability, ATP luminescence, 48 h; actives 2% (n = 360,000); Potency, µM (top dose mostly 46.1 µM), for inactives: at the highest dose activity, negative = toxicity, hits mostly cytotoxic;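 also: 0% = DMSO wells and -100% = cell-free medium wells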
#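 In this qHTS, HT-1080 cells depleted of IDH1 are exposed for 48 h at 37 °C to compound titrations. Toxicity is scored from CellTiter-Glo luminescence, with DMSO as full viability and medium alone as none.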
# Active calls of the source: *; i = inactive; ? = inconclusive; · = no result shown; ! = repeats disagree; [ ] = dose if it differs, or a comment. Calls follow the shape of the dose curve; as a rule, active = well fitted curve in the direction sought with a large enough effect; inconclusive = small, poorly fitted or top-dose-only effect, or another doubt; inactive = no such curve, though single readings can be large; an effect the other way counts as inactive or inconclusive. Potency is read from the fitted curve at half-maximal effect.
SMILES,SW480 rereplic,HT1080-NT tox,MCF10A rereplic,KB-V1 cytotox,KB-3-1 tox,HT1080 IDH1KD tx
CCOc1cccc2cc(C(=O)N3CCN(C/C=C/c4ccccc4)CC3)c(=O)oc12,1%,-4%,1%,8.2µM*,i,?
C[C@@H]1CN([C@H](C)CO)C(=O)c2cc(-c3ccccc3)cnc2O[C@@H]1CN(C)C(=O)C1CCOCC1,·,14%,·,i,?,-5%
Clc1ccccc1C(c1ccccc1)(c1ccccc1)n1ccnc1,2%,?,14µM*,15µM*,i,?
CCC(=O)N1CCCc2cc(S(=O)(=O)N3CCC(C(=O)Nc4ccc(F)c(F)c4)CC3)ccc21,·,·,·,i,i,·
Cc1cc(Cl)c2c(c1)[C@]1(C(=O)N2)[C@@H]2C(=O)N(Cc3ccccc3)C(=O)[C@@H]2[C@@H]2CCCN21,16%,?,9%,?,?,?
Cc1ccc(-c2nn(-c3ccc(F)cc3)cc2C(=O)NCCCN2CCCC2=O)cc1,2%,-1%,1%,i,i,-2%
CCN(CC(=O)Nc1ccc2c(c1)OCCO2)Cc1cc(=O)oc2c(C)c(C)ccc12,6%,-10%,-1%,4.1µM*,i,-6%
C[C@]12C=CC(=O)C=C1CCC1C2C(O)C[C@]2(C)C1CC[C@]2(O)C(=O)CO (some centres not stated),-3%,·,0%,·,·,·
CCOC(=O)Cc1csc(/N=C/c2c(O)n(-c3ccc(C)c(C)c3)c(=O)c3ccccc23)n1,0%,6%,?,10µM*,?,22%
O=C(Cc1cccc(NC(=O)C2CCCN(C(=O)C3CCCC3)C2)c1)Nc1cccc(C(=O)N2CCCCC2)c1 (configuration not stated),18%[9.22 µM],3%,?,i,i,7%
Cc1cc(NC(=O)c2c(F)cccc2Cl)n(-c2nc3ccccc3[nH]2)n1,-5%[9.22 µM],?,10µM*,i,i,?
COc1ccc(C2CC(c3ccccc3)=NN2c2ccc(C(N)=O)cc2)cc1 (configuration not stated),21µM*,?,?,i,i,?
COC(=O)c1cc(C(=O)OCC(=O)N(C)c2ccccc2)cc([N+](=O)[O-])c1,1%,17%,1%,i,i,1%
N#C/C(=C\c1ccc(-c2ccccc2C(=O)O)o1)c1nc2ccccc2[nH]1,?,22%,?,?,i,12%
CCc1nn(CC(=O)NCC(C)c2ccccc2)c(=O)c2cc3c(OC)cccc3n12 (configuration not stated),·,·,·,i,i,·
CCn1ccc(C(=O)NC2CCCC2)n1,2%,1%,2%,i,i,9%
O=C(OCC(=O)N1CCN(C(=O)c2ccco2)CC1)c1cc(-c2cccc(Br)c2)nc2ccccc12,10%,-16%,?,16µM*,i,-18%
Cc1cc(OCc2cc(C(=O)N(C)C3CCOC3)no2)cc(C)c1Cl (configuration not stated),15%,-5%,2.3µM*,?,?,-19%
c1ccc(CNCCC(Cc2ccccc2)c2ccco2)cc1 (configuration not stated),?,16µM*,10%,?,?,16µM*
CCCOc1ccc(CCCN=C(N)N)cc1Cl,21%,?,?,i,21µM*,21µM*
COc1ccc(C(=O)/C=C2/C(=O)Nc3ccccc32)cc1OC,?,-9%,8.2µM*,i,i,-10%
O=C(CN1C(=O)CCC1=O)NNc1ccc2ccccc2c1,-67%,2.9µM*,?,i,i,2.3µM*
CCOC(=O)/C=c1\s/c(=C\c2ccc3cc(OC)ccc3c2)c(=O)n1CC(=O)NCc1ccc2c(c1)OCO2,5%,12%,18%,?,18µM*,9%
O=C(Nc1nc2ccccc2[nH]1)c1ccccc1F,?,4.6µM*,?,7.3µM*,?,5.8µM*
O=S(=O)(Nc1cccc2c1ccc1cccn12)c1cccs1,8%,7%,14µM*,i,i,9%

# Screening results: PubChem BioAssay, National Center for Advancing Translational Sciences (NCATS)
